Results published in ChEMBL document CHEMBL5606460, “ASAP - DENV-2 NS2B-NS3 protease fluorescence single point” (2024).
Hit rate of the full screen: of about 2,000 compounds, about 110 (5.5%) showed an effect of 50% or more. For the sample, strong results were picked, then their nearest neighbours and some compounds at random.

Target: Genome polyprotein (dengue virus type 2) (UniProt P29990)
[1] = Thailand/16681/1984, Concentration 25.0 uM, Number of replicates 1.0

## CC(C)Cn1cccc(C(=O)Nc2ccncc2C(F)(F)F)c1=O
Thailand/16681/1984, Concentration 49.5 uM, Number of replicates 2.0, Standard deviation 5.23322293563183 %
  inhibition: -3.89%
Thailand/16681/1984, Concentration 99.01 uM, Number of replicates 2.0, Standard deviation 0.16283923825626637 %
  inhibition: -4.73%
Thailand/16681/1984, Concentration 198.0 uM, Number of replicates 2.0, Standard deviation 1.971758036933884 %
  inhibition: -6.94%

## O=Cc1ccc(N2CCC(C(=O)N3CCN(C(=O)[C@H]4COc5ccccc5O4)CC3)CC2)cc1
[1]
  inhibition: 13%

## NCc1cccc(NC(=O)[C@H]2CC(F)(F)CN2C(=O)OCc2ccccc2)c1
Thailand/16681/1984, Concentration 49.5 uM, Number of replicates 2.0, Standard deviation 3.8817212285914895 %
  inhibition: -3.13%
Thailand/16681/1984, Concentration 99.01 uM, Number of replicates 2.0, Standard deviation 4.048573795130085 %
  inhibition: -2.21%
Thailand/16681/1984, Concentration 198.0 uM, Number of replicates 2.0, Standard deviation 4.090127173867097 %
  inhibition: -1.49%

## O=Cc1ccc(N2CCC(C(=O)N(Cc3ccco3)Cc3cccs3)CC2)cc1
[1]
  inhibition: 11%

## Cc1cc(CO)c2cccc(NC(=O)c3ccc(N)nn3)c2n1
Thailand/16681/1984, Concentration 49.95 uM, Number of replicates 2.0, Standard deviation 1.176901179972867 %
  inhibition: 11%
Thailand/16681/1984, Concentration 99.9 uM, Number of replicates 2.0, Standard deviation 1.886285239678155 %
  inhibition: 19.5%

## C[C@@H](Cc1ccc(C(F)(F)F)cc1)NC(=O)C1CCN(c2ccc(C=O)cc2)CC1
[1]
  inhibition: 8.27%

## O=Cc1ccc(N2CCC(C(=O)NCC34CC5CC(CC(C5)C3)C4)CC2)cc1
[1]
  inhibition: 11.8%

## c1ccc2[nH]c(CN3CC[C@H](c4c[nH]c5ccccc45)C3)cc2c1
Thailand/16681/1984, Concentration 49.5 uM, Number of replicates 2.0, Standard deviation 0.7608740215940771 %
  inhibition: 4.51%
Thailand/16681/1984, Concentration 99.01 uM, Number of replicates 2.0, Standard deviation 0.30587350380986955 %
  inhibition: 4.39%
Thailand/16681/1984, Concentration 198.0 uM, Number of replicates 2.0, Standard deviation 0.6449469231287406 %
  inhibition: 3.06%

## Cc1c(Br)cnc(NC(=O)C2CCN(c3ccc(C=O)cc3)CC2)c1[N+](=O)[O-]
[1]
  inhibition: 13.3%

## Cc1nn(Cc2nnc(C(C)C)o2)cc1C1CCNCC1
Thailand/16681/1984, Concentration 49.5 uM, Number of replicates 2.0, Standard deviation 1.2271984598057826 %
  inhibition: -1.09%
Thailand/16681/1984, Concentration 99.01 uM, Number of replicates 2.0, Standard deviation 0.3137269789739955 %
  inhibition: -1.28%
Thailand/16681/1984, Concentration 198.0 uM, Number of replicates 2.0, Standard deviation 0.585185347191749 %
  inhibition: -1.14%

## O=Cc1ccc(N2CCC(C(=O)N3CCN(c4ncccn4)CC3)CC2)cc1
[1]
  inhibition: 13.4%

## O=C(NC[C@H]1CCOC1)c1cc(Cl)ccc1NS(=O)(=O)c1ccc(Oc2ccccc2Cl)cc1
Thailand/16681/1984, Concentration 49.5 uM, Number of replicates 2.0, Standard deviation 2.9570930238802475 %
  inhibition: 78.1%
Thailand/16681/1984, Concentration 99.01 uM, Number of replicates 2.0, Standard deviation 0.09728436725720986 %
  inhibition: 83.4%
Thailand/16681/1984, Concentration 198.0 uM, Number of replicates 2.0, Standard deviation 0.16101849440059574 %
  inhibition: 79%

## O=S(=O)(NC1CCCCC1)c1ccc(Oc2ccccc2Cl)cc1
Thailand/16681/1984, Concentration 49.5 uM, Number of replicates 2.0, Standard deviation 1.7919780415060578 %
  inhibition: 0.164%
Thailand/16681/1984, Concentration 99.01 uM, Number of replicates 2.0, Standard deviation 2.26588512977007 %
  inhibition: 2.51%
Thailand/16681/1984, Concentration 198.0 uM, Number of replicates 2.0, Standard deviation 2.2194744531827233 %
  inhibition: 5.38%

## O=C(N[C@H]1CCOC1)c1cc(Cl)ccc1NS(=O)(=O)c1ccc(Oc2ccccc2Cl)cc1
Thailand/16681/1984, Concentration 49.5 uM, Number of replicates 2.0, Standard deviation 0.8156312071794307 %
  inhibition: 64.1%
Thailand/16681/1984, Concentration 99.01 uM, Number of replicates 2.0, Standard deviation 0.42939613872644544 %
  inhibition: 63.6%
Thailand/16681/1984, Concentration 198.0 uM, Number of replicates 2.0, Standard deviation 0.707503298737338 %
  inhibition: 53%

## Cc1cc(CN)c2cccc(Cl)c2n1
Thailand/16681/1984, Concentration 49.95 uM, Number of replicates 2.0, Standard deviation 5.413623438036859 %
  inhibition: -7.74%
Thailand/16681/1984, Concentration 99.9 uM, Number of replicates 2.0, Standard deviation 5.696602605148216 %
  inhibition: -7.99%

## CN(CCO[Si](C)(C)C(C)(C)C)C(=O)C1CCN(c2ccc(C=O)cc2)CC1
[1]
  inhibition: 11.8%

## Cc1cc(CO)c2cccc(Cc3cccc(NC(=O)C(=O)c4ccco4)c3)c2n1
Thailand/16681/1984, Concentration 49.95 uM, Number of replicates 2.0, Standard deviation 2.5499602835301056 %
  inhibition: -0.234%
Thailand/16681/1984, Concentration 99.9 uM, Number of replicates 2.0, Standard deviation 0.7837509937910023 %
  inhibition: -0.946%

## Cc1cc(C(=O)N2CCN(C(=O)c3cc(C(C)(F)F)n[nH]3)CC2)cc2nn[nH]c12
Thailand/16681/1984, Concentration 49.5 uM, Number of replicates 2.0, Standard deviation 0.5040908488530289 %
  inhibition: 1.22%
Thailand/16681/1984, Concentration 99.01 uM, Number of replicates 2.0, Standard deviation 0.07028947937337628 %
  inhibition: 1.9%
Thailand/16681/1984, Concentration 198.0 uM, Number of replicates 2.0, Standard deviation 0.7181064342983147 %
  inhibition: 2.65%

## O=Cc1ccc(N2CCC(C(=O)N[C@@H](CCO)c3ccccc3F)CC2)cc1
[1]
  inhibition: 11.4%

## CNC(=O)[C@H]1CN(S(=O)(=O)c2ccc(Oc3ccccc3Cl)cc2)CCO1
Thailand/16681/1984, Concentration 49.5 uM, Number of replicates 2.0, Standard deviation 0.2669928674711758 %
  inhibition: -4.8%
Thailand/16681/1984, Concentration 99.01 uM, Number of replicates 2.0, Standard deviation 0.624095865646037 %
  inhibition: -4.22%
Thailand/16681/1984, Concentration 198.0 uM, Number of replicates 2.0, Standard deviation 0.6183745152543801 %
  inhibition: -5.47%

## Nc1ccnc2c(Cl)cccc12
Thailand/16681/1984, Concentration 49.95 uM, Number of replicates 2.0, Standard deviation 2.736837302484984 %
  inhibition: -9.22%
Thailand/16681/1984, Concentration 99.9 uM, Number of replicates 2.0, Standard deviation 4.13445849353631 %
  inhibition: -8.19%

## Nc1cccc2c(Cl)ccnc12
Thailand/16681/1984, Concentration 49.95 uM, Number of replicates 2.0, Standard deviation 9.3539447807875 %
  inhibition: 25.3%
Thailand/16681/1984, Concentration 99.9 uM, Number of replicates 2.0, Standard deviation 4.02175613474424 %
  inhibition: 68.2%

## Nc1ccc(Cl)c2cccnc12
Thailand/16681/1984, Concentration 49.95 uM, Number of replicates 2.0, Standard deviation 3.8383177085719704 %
  inhibition: -6.59%
Thailand/16681/1984, Concentration 99.9 uM, Number of replicates 2.0, Standard deviation 5.003138959022175 %
  inhibition: -3.71%
